High-throughput results deposited in PubChem BioAssay by The Scripps Research Institute Molecular Screening Center.
Compounds with a hit are over-represented: about 4.8% of the library has one in this group of screens.
SMARCA2 activ: SMARCA2 (BRM) function activators, primary screen, cell-based, luminescence, high throughput; activation, % at 9.1 µM; AID 652017, 2013; actives 1% (n = 370,000); MG213 cells, MMTV-luciferase reporter, dexamethasone, overnight; in the data active = activation above about 7.8%
DAX1 inh-1: DAX1 (NR0B1) inhibitors on StAR promoter, primary screen, cell-based, luminescence, SF-1 (NR5A1), full-length DAX-1. HEK293T StAR-luciferase reporter, SF-1/DAX-1 repression relief. inhibition, % at 6.8 µM. actives 1.1% (n = 370,000). AID 652010, 2013;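 active = inhibition above the mean over all tested compounds plus 3 SD, cut at about 3.6% in these data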;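 also: higher inhibition means more luminescence from relief of DAX-1 repression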
hgDAF-12 ag: H. glycines DAF-12 receptor agonists, primary screen, cell-based, luminescence, HEK293, GAL4 fusion, UAS-luciferase; activation, % at 6.8 µM; AID 687014, 2013; Nuclear hormone receptor DAF-12 (Heterodera glycines), GAL4 fusion; actives 1.8% (n = 370,000); HEK293 GAL4-hgDAF12 UAS-luciferase reporter, agonist luminescence; normalized to butyrate control;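 active = activation above a cutoff set at the mean of all screened compounds plus 3 SD, cut at about 10% in these data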
hcDAF12 agonist: H. contortus DAF-12 nuclear receptor activators, primary screen, cell-based, luminescence, HEK293, lit1-tk-luc reporter | HEK293 hcDAF-12 lit1-tk-luc reporter; 0% DMSO, 100% Δ7-dafachronic acid | activation, % at 6.8 µM | actives 1.4% (n = 370,000) | AID 652067, 2013;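 active = activation above the mean of all tested compounds plus 3 SD, cut at about 5.5% in these data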
ssDAF-12 act: S. stercoralis DAF-12 nuclear receptor activators, primary screen, cell-based, luminescence, HEK293, GRIP1 co-expression, lit1-tk-luc | HEK293 ssDAF-12/GRIP1 lit1-tk-luc reporter; % of 3 µM dafachronic acid response | activation, % at 6.8 µM | actives 1% (n = 370,000) | Nuclear hormone receptor DAF-12 (Strongyloides stercoralis);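 active = activation above the mean over all tested compounds plus 3 SD, cut at about 0.9% in these data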
DAX1 inh-2: DAX1 (NR0B1) inhibitors, primary screen, cell-based, HEK293, Gal4-DAX1, luciferase luminescence | Nuclear receptor subfamily 0 group B member 1 (Homo sapiens), P51843 | HEK293 Gal4-DAX1 luciferase reporter | inhibition, % at 6.75 µM | actives 0.99% (n = 340,000) | AID 504766, 2011;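 active = inhibition above the mean over all tested compounds plus 3 SD, cut at about 4.2% in these data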;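 also: inhibition shows as a rise in luminescence from relieved DAX1 repression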
Target sequence (P51843 207-470 limits assumed): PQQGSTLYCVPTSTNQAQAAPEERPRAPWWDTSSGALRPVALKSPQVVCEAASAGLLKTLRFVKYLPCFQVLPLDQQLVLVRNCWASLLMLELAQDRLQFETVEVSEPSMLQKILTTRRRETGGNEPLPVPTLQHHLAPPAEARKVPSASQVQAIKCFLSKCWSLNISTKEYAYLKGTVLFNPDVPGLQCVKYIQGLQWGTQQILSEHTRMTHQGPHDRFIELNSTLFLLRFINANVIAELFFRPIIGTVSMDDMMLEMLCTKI
Each line names hits and unclear results; the compound was inactive in the other large screens.

COc1ccc(-c2csc(NC(=S)NC(=O)c3ccco3)n2)cc1	none
Cc1ccc(C(=O)Nc2ccc(Cl)cc2C(F)(F)F)c(Cl)c1	hgDAF-12 ag 13
O=C(NCC1COCCO1)C1CCN(S(=O)(=O)c2cccc3ccccc23)CC1 (stereo unspecified)	none (no result: DAX1 inh-2)
O=C(NCCCN1CCOCC1)c1cc(-c2ccc3c(c2)OCO3)nc2ccccc12	none
O=C1CCc2cc(S(=O)(=O)NC(Cc3ccccc3)C(=O)NCCC3=CCCCC3)ccc2N1 (stereo unspecified)	DAX1 inh-2 4.3
N/C(=N\OC(=O)C1CCCCC1)c1cccc(Br)c1	none (no result: SMARCA2 activ, DAX1 inh-1, hgDAF-12 ag, hcDAF12 agonist, ssDAF-12 act)
COC1=C[C@H](C(=O)NCc2ccccn2)[C@H](C)[C@@H](c2ccccc2)CC1=O	none (no result: DAX1 inh-2)
Cc1ccc(C2=NN(CC(=O)NCc3cccs3)C(=O)CC2)cc1	DAX1 inh-2 5.4
COc1cc(NC(=O)c2ccc(S(=O)(=O)N(C)C)cc2)cc(OC)c1OC	none
Cc1nc2sc(C(=O)NC3CC3)c(N)c2c(C)c1Cl	ssDAF-12 act 0.9 (no result: DAX1 inh-2)
COC(=O)Nc1c(-c2ccccc2)nc2ccc(Cl)cn12	none
CCOc1ccc(Cn2nnc(C(=O)NCCc3ccc(Cl)cc3)c2N)cc1	none
O=C(C(=O)N1CCC(CNC(=O)c2sc3ccccc3c2Cl)CC1)c1cccs1	none (no result: DAX1 inh-2)
O=C(O)CSC1CC(=O)N(c2ccc(F)cc2)C1=O (stereo unspecified)	none
O=S(=O)(CC1NCc2ccccc21)NCCc1ccccc1 (stereo unspecified)	none (no result: DAX1 inh-2)
CC(=O)CC[C@H]1CC[C@]2(CCCN(S(=O)(=O)c3ccccc3)C2)O1	none (no result: DAX1 inh-2)
CCc1ccc(NC(=O)C(=O)N/N=C(\C)CC(=O)Nc2ccc(OC)cc2)cc1	none
Cc1cccc(NC(=O)c2ccc3c(c2)OCCO3)c1C	hgDAF-12 ag 12
COc1cccc(-c2cc3nc4c(c(NCC(C)(C)CN(C)C)n3n2)CCCC4)c1	DAX1 inh-2 4.3
O=C(C=Cc1ccc(O)c(O)c1)NCC(=O)NC(Cc1ccccc1)C(=O)O (stereo unspecified)	none (no result: DAX1 inh-2)
Cn1cc(CCOCc2ccccn2)c2ccccc21	DAX1 inh-1 3.6 (no result: DAX1 inh-2)
COc1ccccc1C(=O)n1ccc2ccc(-c3ccc4ccn(Cc5ccc(C#N)cc5)c4c3)cc21	none (no result: DAX1 inh-2)
O=C(N/N=C/c1ccccc1OC(F)F)C1=COCCO1	none
COc1ccc(C(=O)Nc2ccccc2C(=O)Nc2cc(C)ccn2)cc1	none
COC(=O)c1ccccc1NC(=O)NCc1ccncc1	ssDAF-12 act 6.6
Cc1cc(-c2nc3ncccc3o2)ccc1NC(=O)CC(C)C	DAX1 inh-1 3.9
O=C(N/N=C/c1ccccn1)c1cccs1	ssDAF-12 act 1.5
COc1ccc(NC(=O)CSc2nnc3ccc(-c4cccnc4)nn23)cc1OC	none
Cc1cc(C)cc(-c2c(C(=O)c3ccc(Br)cc3)[nH]c(N)c2C(=O)NCc2ccc(Cl)cc2)c1	none (no result: SMARCA2 activ, DAX1 inh-1, DAX1 inh-2)
CCOC(=O)C(=O)c1csc(NC(=O)CCSc2ccc(C)cc2)n1	DAX1 inh-2 4.4
O=C(N[C@H](Cc1ccccc1)C(=O)N1CCN(c2ccc(Cl)cn2)CC1)[C@H]1O[C@@H](n2ccc(=O)[nH]c2=O)[C@H](O)[C@@H]1O	none (no result: DAX1 inh-2)
CCOc1ccc2nc(/N=C/c3c(C)[nH]n(-c4ccccc4)c3=O)sc2c1	ssDAF-12 act 0.9
O=C(C1CCN(c2ncnc3c2sc2cccc(F)c23)CC1)N1CCN(Cc2ccc(F)cc2)CC1	none (no result: DAX1 inh-2)
CCn1c(COc2ccc(Cl)cc2)nnc1SC1CCc2ccccc2C1=O (stereo unspecified)	ssDAF-12 act 1.5
Cc1cc(NC(=O)CSc2nnc(C)n2-c2ccccc2C)no1	DAX1 inh-2 4.2
CC1CCN(S(=O)(=O)c2ccc(C(=O)Nc3ccccc3-c3nc4ccccc4[nH]3)cc2)CC1	SMARCA2 activ 9.7
COC(=O)Cc1ccc(NC(=O)c2ccc(Br)o2)cc1	hgDAF-12 ag 12
COc1cccc(NC(=O)Nc2ccccc2Br)c1	hgDAF-12 ag 11
